What all share (assay): DAPPL (digital affinity profiling via proximity ligation, sequencing); 10 mM Tris-HCl pH 7.5, 50 mM NaCl, 1 mM DTT, 4% glycerol, room temperature, 30 min; GST-TFs on glutathione beads, 16-mer random dsDNA library, 0.1% formaldehyde crosslink after washing; high values mean tight binding
Test [1] deals with T1, FEV (Homo sapiens, UniProt Q99581 1-238).
T1 sequence: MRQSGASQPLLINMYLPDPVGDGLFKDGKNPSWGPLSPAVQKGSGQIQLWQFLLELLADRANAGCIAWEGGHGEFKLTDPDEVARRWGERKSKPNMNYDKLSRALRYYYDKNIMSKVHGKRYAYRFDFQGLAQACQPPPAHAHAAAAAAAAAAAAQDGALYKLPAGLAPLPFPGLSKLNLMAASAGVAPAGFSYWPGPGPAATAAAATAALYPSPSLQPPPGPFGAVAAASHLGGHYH
To be noted: protein: recombinant; tags: N-terminal GST; dsDNA, one strand shown. The method, boiled down:
(§1)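 Yeast served to express human transcription factors as GST fusions, which were then captured on glutathione beads and labelled with DNA barcodes. Pooled with a tag-only sample, they were incubated with 200 nmole of a 16-mer random double-stranded DNA library for 30 min at room temperature in Tris/NaCl/DTT/glycerol buffer, washed, crosslinked with 0.1% formaldehyde, ligated by proximity, amplified by PCR and sequenced. Dividing each hexamer's read frequency for a factor by its frequency for the tag-only sample gives the binding signal.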

In test [2] the target is ETV5 (Homo sapiens, UniProt P41161 1-510). The settings on record: protein: recombinant; tags: N-terminal GST; dsDNA, one strand shown. The method in brief: as §1
In test [3] the target is HSF1 (Homo sapiens, UniProt Q00613 1-529). To be noted: protein: recombinant; tags: N-terminal GST; chain copies: 3; dsDNA, one strand shown. The method in brief:
as §1

For test [4], the target named is T2, SPIC (Homo sapiens, UniProt Q8N5J4 1-248).
T2 sequence: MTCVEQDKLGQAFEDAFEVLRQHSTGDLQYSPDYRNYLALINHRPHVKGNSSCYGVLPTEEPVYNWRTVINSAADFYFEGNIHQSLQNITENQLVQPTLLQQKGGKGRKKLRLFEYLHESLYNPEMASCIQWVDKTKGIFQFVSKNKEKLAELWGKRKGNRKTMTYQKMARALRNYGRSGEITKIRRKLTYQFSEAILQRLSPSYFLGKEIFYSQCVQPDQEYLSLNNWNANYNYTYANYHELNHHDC
The settings on record: protein: recombinant; tags: N-terminal GST; dsDNA, one strand shown. The method, boiled down:
as §1

Test [5] addresses ELF4 (Homo sapiens, UniProt Q99607 1-663). The settings on record: protein: recombinant; tags: N-terminal GST; dsDNA, one strand shown. The method in brief: as §1
Test [6] addresses T3, ELK4 (Homo sapiens, UniProt P28324-2 1-405).
T3 sequence: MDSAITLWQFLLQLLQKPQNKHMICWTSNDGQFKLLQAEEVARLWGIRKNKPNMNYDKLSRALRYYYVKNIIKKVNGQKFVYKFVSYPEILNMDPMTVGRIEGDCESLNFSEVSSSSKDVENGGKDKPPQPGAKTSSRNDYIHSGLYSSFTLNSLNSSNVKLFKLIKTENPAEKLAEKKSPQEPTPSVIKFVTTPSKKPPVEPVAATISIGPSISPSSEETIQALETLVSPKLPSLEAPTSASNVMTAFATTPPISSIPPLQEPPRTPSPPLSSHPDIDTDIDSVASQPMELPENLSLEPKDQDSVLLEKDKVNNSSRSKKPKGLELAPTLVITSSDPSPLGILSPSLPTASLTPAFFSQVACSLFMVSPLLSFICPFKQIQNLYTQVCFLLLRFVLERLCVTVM
To be noted: protein: recombinant; tags: N-terminal GST; dsDNA, one strand shown. The method in brief:
as §1

In test [7] the target is T4, ETV2 (Homo sapiens, UniProt O00321 1-342).
T4 sequence: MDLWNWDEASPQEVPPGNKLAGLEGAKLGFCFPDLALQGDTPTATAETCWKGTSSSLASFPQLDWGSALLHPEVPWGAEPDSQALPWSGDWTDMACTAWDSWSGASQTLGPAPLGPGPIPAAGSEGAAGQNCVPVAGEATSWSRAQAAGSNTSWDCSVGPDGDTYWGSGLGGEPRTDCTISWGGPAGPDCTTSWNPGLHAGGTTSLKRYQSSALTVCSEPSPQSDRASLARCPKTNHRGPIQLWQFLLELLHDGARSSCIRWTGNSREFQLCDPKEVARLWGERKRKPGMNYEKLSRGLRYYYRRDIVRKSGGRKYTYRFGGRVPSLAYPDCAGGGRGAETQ
To be noted: protein: recombinant; tags: N-terminal GST; dsDNA, one strand shown. The method, boiled down: as §1

Test [8] concerns the target T5, ELF3 (Homo sapiens, UniProt P78545 1-371).
T5 sequence: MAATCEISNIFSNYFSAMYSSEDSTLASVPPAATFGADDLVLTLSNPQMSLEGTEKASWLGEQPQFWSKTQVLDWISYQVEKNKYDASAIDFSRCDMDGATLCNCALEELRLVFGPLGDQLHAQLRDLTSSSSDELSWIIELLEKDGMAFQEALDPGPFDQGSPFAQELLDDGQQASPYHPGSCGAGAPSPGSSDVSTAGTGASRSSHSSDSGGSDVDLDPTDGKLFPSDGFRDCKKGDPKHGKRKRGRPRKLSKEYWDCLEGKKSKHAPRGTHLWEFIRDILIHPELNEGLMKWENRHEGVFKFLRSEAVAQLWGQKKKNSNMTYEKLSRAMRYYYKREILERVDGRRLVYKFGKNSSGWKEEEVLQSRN
To be noted: protein: recombinant; tags: N-terminal GST; dsDNA, one strand shown. The method, boiled down: as §1

In test [9] the target is CRX (Homo sapiens, UniProt O43186 1-299). The settings on record: protein: recombinant; tags: N-terminal GST; dsDNA, one strand shown. The method, boiled down:
as §1

The target in test [10] is ETV1 (Homo sapiens, UniProt P50549 1-477). The settings on record: protein: recombinant; tags: N-terminal GST; dsDNA, one strand shown. The method, boiled down:
as §1

The target in test [11] is T6, ERF (Homo sapiens, UniProt P50548 1-548).
T6 sequence: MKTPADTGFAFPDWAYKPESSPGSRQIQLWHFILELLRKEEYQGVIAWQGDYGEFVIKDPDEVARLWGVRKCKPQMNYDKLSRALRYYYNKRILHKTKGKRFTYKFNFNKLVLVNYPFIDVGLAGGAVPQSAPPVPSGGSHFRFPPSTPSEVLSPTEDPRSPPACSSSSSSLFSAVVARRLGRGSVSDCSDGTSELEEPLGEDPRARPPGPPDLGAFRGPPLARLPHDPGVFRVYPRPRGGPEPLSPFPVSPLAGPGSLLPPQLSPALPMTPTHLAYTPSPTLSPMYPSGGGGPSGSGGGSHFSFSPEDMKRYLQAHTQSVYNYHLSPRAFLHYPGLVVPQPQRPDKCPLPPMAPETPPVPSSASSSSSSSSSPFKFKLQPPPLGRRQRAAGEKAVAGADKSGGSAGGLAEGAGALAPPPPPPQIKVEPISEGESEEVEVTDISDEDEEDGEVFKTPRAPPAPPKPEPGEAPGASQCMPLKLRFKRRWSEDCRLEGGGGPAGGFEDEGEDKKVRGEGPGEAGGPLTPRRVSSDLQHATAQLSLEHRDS
The settings on record: protein: recombinant; tags: N-terminal GST; dsDNA, one strand shown. The method, boiled down: as §1

Test [12] addresses T7, ETV3L (Homo sapiens, UniProt Q6ZN32 1-361).
T7 sequence: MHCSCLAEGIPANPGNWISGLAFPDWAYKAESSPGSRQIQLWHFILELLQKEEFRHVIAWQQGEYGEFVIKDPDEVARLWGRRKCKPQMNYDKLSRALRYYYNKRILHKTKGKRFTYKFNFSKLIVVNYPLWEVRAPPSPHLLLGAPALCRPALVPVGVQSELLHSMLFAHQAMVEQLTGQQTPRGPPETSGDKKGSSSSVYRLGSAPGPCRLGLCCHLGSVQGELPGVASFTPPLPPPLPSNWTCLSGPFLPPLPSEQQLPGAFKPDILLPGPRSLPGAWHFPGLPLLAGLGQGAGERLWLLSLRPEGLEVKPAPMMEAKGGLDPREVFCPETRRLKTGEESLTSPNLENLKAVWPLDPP
To be noted: protein: recombinant; tags: N-terminal GST; dsDNA, one strand shown. The method, boiled down:
as §1

Test [13] addresses T8, ETS2 (Homo sapiens, UniProt P15036 1-469).
T8 sequence: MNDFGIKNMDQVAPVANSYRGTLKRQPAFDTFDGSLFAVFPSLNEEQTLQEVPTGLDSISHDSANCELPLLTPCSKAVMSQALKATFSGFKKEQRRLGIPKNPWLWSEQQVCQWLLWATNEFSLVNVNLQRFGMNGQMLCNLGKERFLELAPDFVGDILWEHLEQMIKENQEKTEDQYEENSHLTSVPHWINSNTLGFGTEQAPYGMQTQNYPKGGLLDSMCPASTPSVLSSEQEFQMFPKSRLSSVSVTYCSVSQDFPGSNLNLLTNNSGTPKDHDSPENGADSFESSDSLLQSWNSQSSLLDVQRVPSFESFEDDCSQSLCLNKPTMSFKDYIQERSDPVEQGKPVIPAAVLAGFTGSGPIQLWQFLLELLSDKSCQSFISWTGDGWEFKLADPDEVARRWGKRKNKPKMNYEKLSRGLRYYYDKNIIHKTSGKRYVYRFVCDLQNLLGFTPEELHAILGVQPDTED
To be noted: protein: recombinant; tags: N-terminal GST; dsDNA, one strand shown. The method in brief: as §1

Test [14] concerns the target T9, SPDEF (Homo sapiens, UniProt O95238 1-335).
T9 sequence: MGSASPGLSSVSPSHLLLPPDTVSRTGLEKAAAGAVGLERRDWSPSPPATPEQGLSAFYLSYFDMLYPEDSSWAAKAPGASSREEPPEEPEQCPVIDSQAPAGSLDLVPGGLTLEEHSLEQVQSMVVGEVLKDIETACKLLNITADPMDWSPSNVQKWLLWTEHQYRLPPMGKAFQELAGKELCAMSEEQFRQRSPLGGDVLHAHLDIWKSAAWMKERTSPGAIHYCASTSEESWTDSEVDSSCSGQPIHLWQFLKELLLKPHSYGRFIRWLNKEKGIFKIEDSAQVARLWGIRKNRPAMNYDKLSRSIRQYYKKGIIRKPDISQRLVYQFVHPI
The settings on record: protein: recombinant; tags: N-terminal GST; dsDNA, one strand shown. The method in brief: as §1

In test [15] the target is T10, ETV7 (Homo sapiens, UniProt Q9Y603 1-341).
T10 sequence: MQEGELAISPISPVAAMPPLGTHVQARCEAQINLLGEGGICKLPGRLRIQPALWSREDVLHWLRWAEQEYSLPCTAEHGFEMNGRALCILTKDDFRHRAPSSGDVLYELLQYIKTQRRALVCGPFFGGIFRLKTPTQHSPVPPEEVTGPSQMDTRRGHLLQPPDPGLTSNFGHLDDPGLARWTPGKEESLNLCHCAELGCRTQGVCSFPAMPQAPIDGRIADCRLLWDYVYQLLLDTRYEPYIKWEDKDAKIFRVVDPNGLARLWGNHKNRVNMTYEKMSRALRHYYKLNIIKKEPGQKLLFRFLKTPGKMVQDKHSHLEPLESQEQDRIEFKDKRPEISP
To be noted: protein: recombinant; tags: N-terminal GST; dsDNA, one strand shown. The method in brief: as §1

Test [16] addresses T11, ELF5 (Homo sapiens, UniProt Q9UKW6-2 1-255).
T11 sequence: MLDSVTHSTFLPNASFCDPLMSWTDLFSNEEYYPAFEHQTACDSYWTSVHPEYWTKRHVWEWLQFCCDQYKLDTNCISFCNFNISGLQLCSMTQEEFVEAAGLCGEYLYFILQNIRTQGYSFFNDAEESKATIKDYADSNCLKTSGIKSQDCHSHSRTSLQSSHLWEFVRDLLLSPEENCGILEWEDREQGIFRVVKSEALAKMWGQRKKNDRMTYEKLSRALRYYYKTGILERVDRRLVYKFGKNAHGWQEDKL
To be noted: protein: recombinant; tags: N-terminal GST; dsDNA, one strand shown. The method in brief: as §1

The target of test [17] is T12, ETV3 (Homo sapiens, UniProt P41162-2 1-143).
T12 sequence: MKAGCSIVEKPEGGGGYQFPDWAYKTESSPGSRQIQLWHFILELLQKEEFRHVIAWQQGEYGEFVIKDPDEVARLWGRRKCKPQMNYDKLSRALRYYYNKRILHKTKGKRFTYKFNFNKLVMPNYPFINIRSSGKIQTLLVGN
The settings on record: protein: recombinant; tags: N-terminal GST; dsDNA, one strand shown. The method, boiled down: as §1

Test [18] concerns the target ETV6 (Homo sapiens, UniProt P41212 1-452). To be noted: protein: recombinant; tags: N-terminal GST; dsDNA, one strand shown. The method in brief: as §1

Sequence of ETV5 (P41161 whole entry): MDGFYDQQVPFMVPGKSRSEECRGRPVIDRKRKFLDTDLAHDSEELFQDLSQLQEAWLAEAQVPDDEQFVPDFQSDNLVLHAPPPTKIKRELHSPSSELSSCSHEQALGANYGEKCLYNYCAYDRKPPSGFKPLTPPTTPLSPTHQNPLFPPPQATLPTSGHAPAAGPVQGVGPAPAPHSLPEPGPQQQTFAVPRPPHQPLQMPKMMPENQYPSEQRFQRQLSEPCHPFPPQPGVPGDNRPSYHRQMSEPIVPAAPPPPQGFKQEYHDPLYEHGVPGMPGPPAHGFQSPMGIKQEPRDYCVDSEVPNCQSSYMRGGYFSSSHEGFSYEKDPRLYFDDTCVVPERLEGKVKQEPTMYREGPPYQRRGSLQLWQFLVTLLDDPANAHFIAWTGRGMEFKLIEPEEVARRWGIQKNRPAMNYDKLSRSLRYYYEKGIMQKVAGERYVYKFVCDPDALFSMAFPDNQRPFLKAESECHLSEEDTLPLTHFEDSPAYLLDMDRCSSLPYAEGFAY
Sequence of ETV6 (P41212 whole entry): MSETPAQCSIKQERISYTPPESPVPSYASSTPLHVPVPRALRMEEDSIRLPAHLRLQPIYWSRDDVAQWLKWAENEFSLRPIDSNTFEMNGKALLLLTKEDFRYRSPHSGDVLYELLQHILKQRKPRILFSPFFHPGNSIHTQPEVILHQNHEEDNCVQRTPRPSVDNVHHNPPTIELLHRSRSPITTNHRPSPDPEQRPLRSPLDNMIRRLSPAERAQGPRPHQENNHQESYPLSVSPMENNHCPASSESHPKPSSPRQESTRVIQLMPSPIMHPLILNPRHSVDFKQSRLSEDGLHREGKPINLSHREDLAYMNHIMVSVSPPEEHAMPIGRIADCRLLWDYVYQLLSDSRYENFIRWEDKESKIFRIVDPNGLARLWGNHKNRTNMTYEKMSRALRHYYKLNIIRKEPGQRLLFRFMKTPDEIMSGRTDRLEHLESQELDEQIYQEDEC
Sequence of HSF1 (Q00613 whole entry): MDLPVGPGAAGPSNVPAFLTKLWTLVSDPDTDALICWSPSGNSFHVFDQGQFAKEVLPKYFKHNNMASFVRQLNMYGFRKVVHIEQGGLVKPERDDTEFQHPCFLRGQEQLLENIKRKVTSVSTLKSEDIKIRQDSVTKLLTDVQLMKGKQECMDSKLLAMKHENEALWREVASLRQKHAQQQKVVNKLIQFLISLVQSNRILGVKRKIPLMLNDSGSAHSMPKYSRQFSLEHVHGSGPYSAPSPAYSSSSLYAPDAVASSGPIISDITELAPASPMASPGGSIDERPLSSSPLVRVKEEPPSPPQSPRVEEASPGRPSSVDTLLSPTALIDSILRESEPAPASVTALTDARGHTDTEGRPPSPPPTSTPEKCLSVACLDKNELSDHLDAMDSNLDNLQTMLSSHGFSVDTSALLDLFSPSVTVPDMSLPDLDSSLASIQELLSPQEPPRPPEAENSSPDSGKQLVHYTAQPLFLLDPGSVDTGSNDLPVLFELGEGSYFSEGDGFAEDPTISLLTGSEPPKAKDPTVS
Sequence of ELF4 (Q99607 whole entry): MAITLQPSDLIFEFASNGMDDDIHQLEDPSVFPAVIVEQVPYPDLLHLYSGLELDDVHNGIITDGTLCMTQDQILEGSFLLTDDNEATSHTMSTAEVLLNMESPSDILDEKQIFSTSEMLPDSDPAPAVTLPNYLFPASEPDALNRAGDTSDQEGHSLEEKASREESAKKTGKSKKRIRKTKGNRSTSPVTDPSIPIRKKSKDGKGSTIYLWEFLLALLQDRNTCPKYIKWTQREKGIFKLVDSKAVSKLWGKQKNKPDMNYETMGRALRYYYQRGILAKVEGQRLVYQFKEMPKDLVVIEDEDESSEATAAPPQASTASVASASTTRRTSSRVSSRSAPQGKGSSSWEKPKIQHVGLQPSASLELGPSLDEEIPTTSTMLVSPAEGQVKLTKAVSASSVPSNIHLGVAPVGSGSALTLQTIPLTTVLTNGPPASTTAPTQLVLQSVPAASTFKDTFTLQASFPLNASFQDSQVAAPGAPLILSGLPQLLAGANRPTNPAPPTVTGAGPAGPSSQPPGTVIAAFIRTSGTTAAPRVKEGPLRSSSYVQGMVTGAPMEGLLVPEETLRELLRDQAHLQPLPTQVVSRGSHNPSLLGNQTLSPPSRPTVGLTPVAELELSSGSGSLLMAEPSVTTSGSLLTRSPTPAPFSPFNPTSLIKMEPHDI
Sequence of CRX (O43186 whole entry): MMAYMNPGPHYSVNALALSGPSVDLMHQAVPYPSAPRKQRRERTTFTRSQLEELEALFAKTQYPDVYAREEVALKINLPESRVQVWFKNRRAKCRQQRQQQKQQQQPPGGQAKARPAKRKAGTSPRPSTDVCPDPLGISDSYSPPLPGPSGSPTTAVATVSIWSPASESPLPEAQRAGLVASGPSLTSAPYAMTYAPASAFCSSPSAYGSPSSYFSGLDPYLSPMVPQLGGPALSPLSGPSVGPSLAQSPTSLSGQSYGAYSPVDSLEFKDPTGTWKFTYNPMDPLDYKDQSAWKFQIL
Sequence of ETV1 (P50549 whole entry): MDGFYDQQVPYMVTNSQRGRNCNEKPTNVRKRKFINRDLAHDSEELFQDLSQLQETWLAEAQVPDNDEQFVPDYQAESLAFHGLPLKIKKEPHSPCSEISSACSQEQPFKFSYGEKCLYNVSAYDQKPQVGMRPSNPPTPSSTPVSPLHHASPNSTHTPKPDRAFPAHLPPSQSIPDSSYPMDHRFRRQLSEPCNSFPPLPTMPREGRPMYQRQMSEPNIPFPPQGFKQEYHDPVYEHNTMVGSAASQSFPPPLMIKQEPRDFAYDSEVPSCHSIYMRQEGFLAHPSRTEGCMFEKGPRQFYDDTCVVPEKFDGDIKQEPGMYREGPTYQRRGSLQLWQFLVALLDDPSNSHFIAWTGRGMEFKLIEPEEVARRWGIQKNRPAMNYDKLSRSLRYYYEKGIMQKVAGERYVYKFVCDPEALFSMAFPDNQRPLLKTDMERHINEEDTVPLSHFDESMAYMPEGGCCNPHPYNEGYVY

In the case of TTCTTT, the binding signal in [1] was 1.19 fold enrichment (6-mer frequency, TF over GST control); in test [2], 1.14 fold enrichment (6-mer frequency, TF over GST control); in [3], 1.7 fold enrichment (6-mer frequency, TF over GST control); in [4] it was 1.2 fold enrichment (6-mer frequency, TF over GST control); in [5], 1.28 fold enrichment (6-mer frequency, TF over GST control); in test [6], 1.25 fold enrichment (6-mer frequency, TF over GST control). Also, the binding signal in test [7] is 1.27 fold enrichment (6-mer frequency, TF over GST control); in test [8] it was 1.28 fold enrichment (6-mer frequency, TF over GST control); in test [9], 1.44 fold enrichment (6-mer frequency, TF over GST control); in [10], 1.29 fold enrichment (6-mer frequency, TF over GST control); in test [11] it was 1.08 fold enrichment (6-mer frequency, TF over GST control); in test [12] it was 1.27 fold enrichment (6-mer frequency, TF over GST control). The binding signal was 1.32 fold enrichment (6-mer frequency, TF over GST control) in [13]; 1.08 fold enrichment (6-mer frequency, TF over GST control) in test [14]; 1.24 fold enrichment (6-mer frequency, TF over GST control) in test [15]; 1.13 fold enrichment (6-mer frequency, TF over GST control) in [16]; 1.2 fold enrichment (6-mer frequency, TF over GST control) in test [17]; 1.14 fold enrichment (6-mer frequency, TF over GST control) in test [18].

The values above are taken from article PMC7862700, “An all-to-all approach to the identification of sequence-specific readers for epigenetic DNA modifications on cytosine”.
